{"source": "the supplement of paper PMC10849652", "note": "Of roughly 8,800 targets only a part is listed; those with a hit were picked by preference. About 0.5% of all pairs of compound and target were hits. A number with no mark means an inactive call.", "data": [{"compound": "c1ccc([C@@H]2C[C@H]2NC2CCNCC2)cc1", "experiment": "log2 fold change, soluble protein after heating vs DMSO (PISA); higher = thermal stabilisation; K562 lysate, 10 uM; active = over 0.2 and 3.5 SD of the protein, either way, in both replicates (recomputed)", "how_it_was_run": "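Quantification was by TMTpro 16plex LC-MS/MS with equalised channel sums, applied to the supernatant after 21,000xg for 90 min. Samples were crude K562 extract at 1 mg/mL protein in PBS pH 7.4 with 1 mM MgCl2, treated with 10 μM compound for 30 min, heated for 3 min across 48°C-58°C, pooled and brought to 0.5% NP-40 at 4°C. Values are log-two fold changes in thermal stability relative to solvent controls, from duplicates.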", "values": [{"target": "GEMIN2 (UniProt O14893)", "sequence (O14893 whole entry, looked up)": "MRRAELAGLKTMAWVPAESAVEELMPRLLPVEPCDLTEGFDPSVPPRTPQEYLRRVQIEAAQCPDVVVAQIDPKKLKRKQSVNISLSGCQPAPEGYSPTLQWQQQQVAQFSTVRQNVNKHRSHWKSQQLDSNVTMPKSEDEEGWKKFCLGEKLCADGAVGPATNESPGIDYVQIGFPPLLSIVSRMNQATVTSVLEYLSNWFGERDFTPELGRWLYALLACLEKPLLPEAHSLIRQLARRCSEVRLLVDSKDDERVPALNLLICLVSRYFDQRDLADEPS", "log2 fold change": -0.043}, {"target": "FYB1 isoform 3 (UniProt O15117)", "log2 fold change": 0.051}, {"target": "FANCD2 isoform 1 (UniProt Q9BXW9)", "log2 fold change": -0.054}, {"target": "EIF2B5 (UniProt Q13144)", "sequence (Q13144 whole entry, looked up)": "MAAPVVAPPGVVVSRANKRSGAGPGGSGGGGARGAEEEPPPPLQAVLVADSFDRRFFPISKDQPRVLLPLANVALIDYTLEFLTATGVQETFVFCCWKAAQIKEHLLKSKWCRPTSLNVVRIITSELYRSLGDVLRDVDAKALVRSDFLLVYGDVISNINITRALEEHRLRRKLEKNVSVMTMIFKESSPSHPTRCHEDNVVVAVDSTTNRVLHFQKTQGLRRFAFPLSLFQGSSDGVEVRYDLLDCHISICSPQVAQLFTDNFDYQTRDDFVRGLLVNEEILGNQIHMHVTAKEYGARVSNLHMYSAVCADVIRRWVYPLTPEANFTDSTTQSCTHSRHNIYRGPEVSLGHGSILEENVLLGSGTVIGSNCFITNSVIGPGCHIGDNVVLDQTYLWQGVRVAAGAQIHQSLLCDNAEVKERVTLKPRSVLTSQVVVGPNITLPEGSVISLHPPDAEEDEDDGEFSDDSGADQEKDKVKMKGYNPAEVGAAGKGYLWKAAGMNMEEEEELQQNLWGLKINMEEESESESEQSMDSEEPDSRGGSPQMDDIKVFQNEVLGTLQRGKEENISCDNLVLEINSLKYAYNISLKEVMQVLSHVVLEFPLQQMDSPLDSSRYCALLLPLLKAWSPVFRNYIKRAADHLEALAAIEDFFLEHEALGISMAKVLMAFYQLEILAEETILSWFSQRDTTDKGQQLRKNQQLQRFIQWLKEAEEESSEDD", "log2 fold change": 0.017}, {"target": "DTYMK (UniProt P23919)", "log2 fold change": 0.098}, {"target": "FDX2 (UniProt Q6P4F2)", "log2 fold change": -0.05}, {"target": "FNBP1L (UniProt Q5T0N5)", "sequence (Q5T0N5 whole entry, looked up)": "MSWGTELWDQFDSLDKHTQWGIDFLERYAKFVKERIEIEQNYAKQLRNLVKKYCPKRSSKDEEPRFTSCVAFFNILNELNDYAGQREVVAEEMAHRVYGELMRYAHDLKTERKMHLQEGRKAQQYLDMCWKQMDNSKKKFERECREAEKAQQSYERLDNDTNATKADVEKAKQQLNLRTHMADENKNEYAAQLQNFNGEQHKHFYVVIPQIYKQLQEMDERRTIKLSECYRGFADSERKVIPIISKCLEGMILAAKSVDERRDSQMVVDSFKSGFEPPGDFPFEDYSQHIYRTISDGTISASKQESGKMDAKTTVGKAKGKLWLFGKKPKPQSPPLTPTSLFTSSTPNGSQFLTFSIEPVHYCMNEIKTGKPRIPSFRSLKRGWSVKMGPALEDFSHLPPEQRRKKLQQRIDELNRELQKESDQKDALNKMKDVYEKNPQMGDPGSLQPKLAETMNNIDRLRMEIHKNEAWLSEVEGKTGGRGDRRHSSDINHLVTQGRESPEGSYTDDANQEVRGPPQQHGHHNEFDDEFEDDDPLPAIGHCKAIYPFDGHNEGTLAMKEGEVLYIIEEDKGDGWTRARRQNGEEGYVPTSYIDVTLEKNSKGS", "log2 fold change": 0.029}, {"target": "GGA2 (UniProt Q9UJY4)", "log2 fold change": 0.032}, {"target": "FBXO30 (UniProt Q8TB52)", "sequence (Q8TB52 whole entry, looked up)": "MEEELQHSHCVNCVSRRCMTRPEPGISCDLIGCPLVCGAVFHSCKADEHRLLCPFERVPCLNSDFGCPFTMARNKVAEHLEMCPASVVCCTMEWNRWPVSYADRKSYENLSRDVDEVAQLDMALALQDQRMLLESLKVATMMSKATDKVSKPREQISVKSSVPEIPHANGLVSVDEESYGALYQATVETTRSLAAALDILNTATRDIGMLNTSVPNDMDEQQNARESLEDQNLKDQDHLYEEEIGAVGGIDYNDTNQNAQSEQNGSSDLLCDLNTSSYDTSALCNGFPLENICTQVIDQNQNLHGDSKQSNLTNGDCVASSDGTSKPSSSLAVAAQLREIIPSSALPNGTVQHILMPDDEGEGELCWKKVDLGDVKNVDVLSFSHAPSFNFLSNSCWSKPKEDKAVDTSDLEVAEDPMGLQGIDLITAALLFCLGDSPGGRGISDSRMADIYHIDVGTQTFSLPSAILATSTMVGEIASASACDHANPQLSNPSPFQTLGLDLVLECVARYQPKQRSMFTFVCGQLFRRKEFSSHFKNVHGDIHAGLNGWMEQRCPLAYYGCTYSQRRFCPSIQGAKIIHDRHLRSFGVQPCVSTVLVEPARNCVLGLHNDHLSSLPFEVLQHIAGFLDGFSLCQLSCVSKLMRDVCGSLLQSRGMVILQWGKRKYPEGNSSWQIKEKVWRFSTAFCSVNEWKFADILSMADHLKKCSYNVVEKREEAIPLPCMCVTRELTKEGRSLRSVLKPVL", "log2 fold change": 0.12}, {"target": "ESRRA (UniProt P11474)", "log2 fold change": 0.264}, {"target": "EIF1 (UniProt P41567)", "log2 fold change": -0.114}, {"target": "GEMIN4 (UniProt P57678)", "sequence (P57678 whole entry, looked up)": "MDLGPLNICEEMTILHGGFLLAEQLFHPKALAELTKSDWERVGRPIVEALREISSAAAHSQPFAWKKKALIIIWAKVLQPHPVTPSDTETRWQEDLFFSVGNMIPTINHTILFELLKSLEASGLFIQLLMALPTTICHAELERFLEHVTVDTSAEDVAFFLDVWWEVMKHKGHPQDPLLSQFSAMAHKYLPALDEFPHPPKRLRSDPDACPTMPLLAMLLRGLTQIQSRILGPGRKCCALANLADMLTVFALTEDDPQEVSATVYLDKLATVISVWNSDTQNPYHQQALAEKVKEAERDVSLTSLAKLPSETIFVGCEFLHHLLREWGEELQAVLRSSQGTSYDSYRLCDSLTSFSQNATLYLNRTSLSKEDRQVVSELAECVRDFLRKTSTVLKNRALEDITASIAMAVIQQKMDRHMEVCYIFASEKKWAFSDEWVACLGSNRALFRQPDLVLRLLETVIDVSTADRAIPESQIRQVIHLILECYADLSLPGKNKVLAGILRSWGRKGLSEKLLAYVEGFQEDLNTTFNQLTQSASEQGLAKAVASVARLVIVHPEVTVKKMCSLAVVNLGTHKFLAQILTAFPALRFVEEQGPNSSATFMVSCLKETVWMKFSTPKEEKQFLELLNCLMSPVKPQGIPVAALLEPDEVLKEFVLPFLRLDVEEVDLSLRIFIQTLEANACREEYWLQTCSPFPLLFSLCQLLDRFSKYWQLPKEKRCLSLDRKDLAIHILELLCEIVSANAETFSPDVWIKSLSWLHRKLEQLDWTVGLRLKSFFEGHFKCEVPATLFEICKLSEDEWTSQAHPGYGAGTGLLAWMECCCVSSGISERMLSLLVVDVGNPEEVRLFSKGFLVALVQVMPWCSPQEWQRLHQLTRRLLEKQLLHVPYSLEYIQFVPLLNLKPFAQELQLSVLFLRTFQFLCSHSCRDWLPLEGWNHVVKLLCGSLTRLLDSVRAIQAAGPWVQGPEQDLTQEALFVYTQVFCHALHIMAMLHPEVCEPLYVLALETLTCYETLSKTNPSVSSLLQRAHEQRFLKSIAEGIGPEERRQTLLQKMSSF", "log2 fold change": 0.041}, {"target": "ESPL1 (UniProt Q14674)", "log2 fold change": 0.077}, {"target": "EIF3I (UniProt Q13347)", "log2 fold change": 0.033}, {"target": "DTL (UniProt Q9NZJ0)", "log2 fold change": -0.01}, {"target": "FADS3 (UniProt Q9Y5Q0)", "sequence (Q9Y5Q0 whole entry, looked up)": "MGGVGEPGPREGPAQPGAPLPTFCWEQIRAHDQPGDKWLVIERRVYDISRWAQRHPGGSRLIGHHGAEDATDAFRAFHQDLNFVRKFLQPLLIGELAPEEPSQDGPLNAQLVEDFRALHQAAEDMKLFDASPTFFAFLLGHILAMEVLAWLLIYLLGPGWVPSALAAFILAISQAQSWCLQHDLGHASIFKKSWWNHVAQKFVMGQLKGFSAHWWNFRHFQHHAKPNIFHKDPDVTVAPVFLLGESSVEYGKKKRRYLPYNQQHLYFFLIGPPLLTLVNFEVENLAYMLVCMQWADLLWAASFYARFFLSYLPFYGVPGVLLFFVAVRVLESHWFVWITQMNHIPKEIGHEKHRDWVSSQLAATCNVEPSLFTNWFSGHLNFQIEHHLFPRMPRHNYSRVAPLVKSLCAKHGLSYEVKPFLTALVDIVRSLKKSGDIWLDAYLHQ", "log2 fold change": -0.115}, {"target": "GGT7 (UniProt Q9UJ14)", "log2 fold change": -0.048}, {"target": "ETFRF1 (UniProt Q6IPR1)", "log2 fold change": 0.066}, {"target": "FBXO9 (UniProt Q9UK97)", "log2 fold change": 0.095}, {"target": "EXTL2 (UniProt Q9UBQ6)", "log2 fold change": 0.028}, {"target": "ERI1 (UniProt Q8IV48)", "sequence (Q8IV48 whole entry, looked up)": "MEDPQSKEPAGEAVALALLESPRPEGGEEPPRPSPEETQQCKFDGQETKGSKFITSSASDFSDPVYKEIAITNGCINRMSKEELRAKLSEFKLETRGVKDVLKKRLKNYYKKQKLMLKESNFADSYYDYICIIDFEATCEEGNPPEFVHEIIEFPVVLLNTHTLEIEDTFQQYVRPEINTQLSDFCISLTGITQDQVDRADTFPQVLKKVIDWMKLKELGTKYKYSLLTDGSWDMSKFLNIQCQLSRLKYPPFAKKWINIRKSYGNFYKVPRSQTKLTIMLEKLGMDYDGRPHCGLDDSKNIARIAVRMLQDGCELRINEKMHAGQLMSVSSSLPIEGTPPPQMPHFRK", "log2 fold change": 0.056}, {"target": "FAM53B (UniProt Q14153)", "log2 fold change": 0.022}, {"target": "EP400 isoform 5 (UniProt Q96L91)", "log2 fold change": 0.016}, {"target": "ENO1, A0A2R8YEM5", "log2 fold change": -0.21}, {"target": "GART (UniProt P22102)", "log2 fold change": 0.042}, {"target": "ESYT2 (UniProt H7BXI1)", "log2 fold change": 0.036}, {"target": "EIF2B3 (UniProt Q9NR50)", "sequence (Q9NR50 whole entry, looked up)": "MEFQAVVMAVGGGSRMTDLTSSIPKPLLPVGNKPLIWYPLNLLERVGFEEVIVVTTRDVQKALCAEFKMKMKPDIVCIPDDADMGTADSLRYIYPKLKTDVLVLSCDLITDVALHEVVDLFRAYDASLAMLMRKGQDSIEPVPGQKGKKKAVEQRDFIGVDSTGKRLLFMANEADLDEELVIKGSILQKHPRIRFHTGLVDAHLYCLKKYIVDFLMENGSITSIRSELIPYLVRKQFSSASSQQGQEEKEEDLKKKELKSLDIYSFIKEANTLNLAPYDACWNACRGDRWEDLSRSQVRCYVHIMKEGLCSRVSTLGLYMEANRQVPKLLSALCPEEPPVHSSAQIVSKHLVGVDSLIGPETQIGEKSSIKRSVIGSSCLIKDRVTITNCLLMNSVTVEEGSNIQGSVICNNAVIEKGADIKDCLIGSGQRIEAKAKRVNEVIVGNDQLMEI", "log2 fold change": 0.107}, {"target": "EP300 (UniProt Q09472)", "log2 fold change": -0.016}, {"target": "EEF1AKNMT (UniProt Q8N6R0)", "log2 fold change": 0.042}, {"target": "ERLIN2 (UniProt O94905)", "sequence (O94905 whole entry, looked up)": "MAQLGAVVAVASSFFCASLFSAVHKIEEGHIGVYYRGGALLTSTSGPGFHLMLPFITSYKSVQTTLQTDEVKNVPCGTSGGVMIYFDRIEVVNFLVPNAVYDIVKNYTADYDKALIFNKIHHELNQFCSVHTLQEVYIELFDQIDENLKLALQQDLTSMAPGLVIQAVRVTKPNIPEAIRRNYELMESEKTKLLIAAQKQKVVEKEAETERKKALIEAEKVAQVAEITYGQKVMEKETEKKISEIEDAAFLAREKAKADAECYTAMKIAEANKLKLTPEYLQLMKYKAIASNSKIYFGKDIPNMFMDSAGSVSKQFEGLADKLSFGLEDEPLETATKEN", "log2 fold change": 0.143}, {"target": "EPB41, A0A2R8Y6D0", "log2 fold change": 0.11}, {"target": "FAM83D (UniProt Q9H4H8)", "log2 fold change": -0.006}, {"target": "EDC4 (UniProt Q6P2E9)", "log2 fold change": 0.011}, {"target": "EPHX2 (UniProt P34913)", "log2 fold change": -0.012}, {"target": "GAMT (UniProt Q14353)", "log2 fold change": 0.005}, {"target": "ENSA isoform 3 (UniProt O43768)", "log2 fold change": 0.02}]}]}
